Assay results from the supplement of paper PMC10338343.
± gives the standard deviation. Whole data set: some 6,200 sequences, median “pre-steady-state target cleavage rate” near 0.29, cut for the highest 2% near 2. Many of the other results were omitted from the sample, so the highest values are more common in it than they were.

tested on: MIWI (PIWIL1) piRISC loaded with piRNA #1 (30 nt); test: pre-steady-state target cleavage rate (min^-1); MIWI and MILI are mouse PIWI proteins and EfPiwi is from a freshwater sponge; tags in brackets are library labels; higher = faster piRNA-guided slicing of the target; conditions: guide: piRNA #1 5'p-UGAGGUAGUAGGUUGUAUAGUAUCCAGAGG; auxiliary factor: 500 nM mouse GTSF1
Experimental: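 Cleave-'n-Seq: a library of target RNAs (target site embedded in constant flanks, ACAGCATTCCGCGTTAGTGATATCCG... 5' flank; DNA-blocked outside the site) at 0.1 nM was incubated with 1 nM active mouse MILI or MIWI piRISC (synthetic 5'-monophosphorylated piRNA guide) with or without 500 nM mouse GTSF1 at 33 °C for 1 min to 16 h. Uncleaved targets were sequenced and normalised to non-target controls, and the pooled three trials were fitted to a burst-and-steady-state model to give the pre-steady-state cleavage rate (min^-1; k3 is constrained to at most 1e-4). Sequence is the target site only; target names encode pairing extent (gX:gY) and contiguous / 1-mismatch / 2-mismatch / bulge geometry. Fits with R² ≤ 0 are excluded.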

Sequence	pre-steady-state target cleavage rate
CCUCACCAUACUAUACAACCUACUACCUCA	2.03 ± 0.12
GCUCUAGAUACUAUACAACCUACUACCUCA	2.09 ± 0.12
GGAGUGGAUACUAUACUACCUACUACCUGA	0.329 ± 0.052
CCUCUGGAUACUUUACAACCUACUACCUGA	0.715 ± 0.1
GGAGACCUAAAUAUACAACCUACUACCUCA	0.106 ± 0.021
CCUCUCGAUACUAUACAACCUACAACCUCA	1.34 ± 0.077
CCUUCUGGAUACUAUACAACCUACUACCUCA	2.22 ± 0.12
CCUCUGGAUACUAUACAACCUACUUACCUCA	2.2 ± 0.14
CCUCUGGAUACUAUACAACCUACUACCUUCA	1.88 ± 0.12
GGAGUGGAUACUAUACUACCUAGUACCUCA	0.283 ± 0.04
CCUCUGCUUACUAUACAACCUACUACCUCA	2.19 ± 0.15
GGAGACCAUUCUAUACAACCUACUACCACA	1.16 ± 0.1
CCUCUGCAUUCUAUACAACCUACUACCUCA	2.13 ± 0.13
GCUCUGGAUACUAUUCAACCUACAACCUCA	1.3 ± 0.099
GGACUCGAUACUAUACAACCUACUACCACA	0.579 ± 0.063
GGACUGGAAACUAUAGAACCUACUACCUCA	1.13 ± 0.08
GCCCUGGAUACUAUACAACCUACUACCUCA	2.17 ± 0.12
GGACCUGGAUACUAUACAACCUACUACCUCA	1.96 ± 0.14
GGAGACCUAUCUAAACAACCUACAACCUCA	0.00335 ± 0.0022
GGAGACGAAACUAUACAAGCUACUACCUCA	0.872 ± 0.057
CCUCUGGAUACUAUUCAACCUAGUACCUCA	0.085 ± 0.021
GGAGACCAAACUAUACAUCCUACUACCUCA	0.513 ± 0.06
GGACUGGAUACAUAACAACCUACUACCUCA	0.634 ± 0.11
GCUCUGGAUACUAUACAACCUAUCUACCUCA	0.356 ± 0.028
GGAGACCAUACUAUACAACCUACUUCCUCA	0.666 ± 0.054

Sequence	pre-steady-state target cleavage rate
GCUCUCGAUUCUAUACAACCUACUACCUCA	2.09 ± 0.12
GCUAUGGAUACUAUACAACCUACUACCUCA	1.93 ± 0.092
CCUCUGGUUACUAUUCAACCUACUACCUCA	2.15 ± 0.14
GGAGUGCAUACUAUACAACCUACUACCUGA	0.513 ± 0.077
GGUCUGGAUACUAUACAACCUACUACUCUCA	1.2 ± 0.1
GCUCUGGAUACUUACAACCUACUACCUCA	1.18 ± 0.1
GGAGACCUUAGUAUACUACCUACUACCUCA	0.0222 ± 0.0051
GGACUGGAUACUAUACAACCUACCUACCUCA	1.06 ± 0.094
GGUCUGGAUAGUAUACAACGUACUACCUCA	0.319 ± 0.047
UCUCUGGAUACUAUACAACCUACUACCUCA	2.04 ± 0.1
GGAGUGGUUACUAUACAACGUACUACCUCA	0.386 ± 0.027
GGAGUGGAUACUAAUACAACCUACUACCUCA	1.4 ± 0.1
GGAGACCUAUCUAUACAACCUACUAGCUCA	0.517 ± 0.046
GGAGACCUUACUAUUCAACCUACUACGUCA	0.678 ± 0.064
GGAGUGGAUACUAUAGAACCUACUACCUCA	1.34 ± 0.076
GCUCAGGAUACUAUACAUCCUACUACCUCA	1.85 ± 0.099
CCUCAGGAUUCUAUACAACCUACUACCUCA	2.24 ± 0.13
CCUCUCGAUACUAUACAACCUUCUACCUCA	0.676 ± 0.035
GCUCUGGAUACUAUACAACCUACUACCUAA	1.83 ± 0.12
GGAGUGGAUACUAUACAACCUACGUACCUCA	0.712 ± 0.076
GCUCACCAUACUAUACAACCUACUACCUCA	1.87 ± 0.13
CCUCUGGAUACUAUAGAACCUACAACCUCA	0.0249 ± 0.007
CCUCUCGAUACUAUACAACCUACUACCUGA	0.985 ± 0.087
CCUCUGCAUACUAUUCAACCUACUACCUCA	2.21 ± 0.14
CCUCGGAUACUAUACAACCUACUACCUCA	1.96 ± 0.13

Sequence	pre-steady-state target cleavage rate
CCUCUGGAUACAAUACAACCUACUACCUGA	0.657 ± 0.085
GGAGACCUAUGUAUACAAUCUACUACCUCA	0.0144 ± 0.0036
GGACUGGAUACUAUACAACCUCCUACCUCA	0.801 ± 0.052
GCACUGGAUUCUAUACAACCUACUACCUCA	1.85 ± 0.096
CGCUCUGGAUACUAUACAACCUACUACCUCA	2.27 ± 0.14
GCUCAGGAUACUUUACAACCUACUACCUCA	1.81 ± 0.11
GGAGACCUAUCUUUACAACCUACUACCUGA	0.101 ± 0.025
GGAGACCUUACAAUACAAGCUACUACCUCA	0.258 ± 0.035
CCUCUGGAUACGAUACAACCUACUACCUCA	2.07 ± 0.11
GGACUGGAUAUUAUACAACCUACUACCUCA	1.62 ± 0.11
GGAGACCUAAGUAUUCAACCUACUACCUCA	0.00289 ± 0.0023
GGUAUGGAUACUAUACAACCUACUACCUCA	1.88 ± 0.11
CCUCUGGUUACUAUACAACCUACUACCUCA	2.29 ± 0.13
GGAGUGGAUAGUAUUCAACCUACUACCUCA	0.584 ± 0.064
CCUUUGGAUACUAUACAACCUACUACCUCA	2.3 ± 0.12
GGUCUCGAUACUUUACAACCUACUACCUCA	1.54 ± 0.093
GGAGUGGAUACUAAACAACCUACUUCCUCA	0.0286 ± 0.0079
GGAGACGAUAGUAUACUACCUACUACCUCA	0.67 ± 0.071
CCUCUGGAUACUAUACAACCUACUACCUACA	1.79 ± 0.096
GCUCUGGUUACUUUACAACCUACUACCUCA	1.7 ± 0.089
CCUGUGGAUACUAUACAACCUACUACCUCA	1.86 ± 0.11
GGAGACCUAUCUAUACAACCUACUACCUUA	0.905 ± 0.069
GGUCUGGAUUCUAAACAACCUACUACCUCA	1.23 ± 0.071
